The record followed here is PubChem BioAssay.

Each structure is given as a SMILES string. Inconclusive results are not listed. A number with no mark means an inactive call. Active and inactive are the calls of the source.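 The calls were made as follows: active = viability at or below 27.92% in each of two runs, the all-compound median minus 4 SD; inconclusive = no clear call, values can overlap the other calls; inactive = the rest.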

A short description of this assay: growth suppression of PTEN-deleted HCT116, pilot screen, cell-based, HCT116 clonal line, CellTiter-Glo (AID 824).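 Also: 0% = 20 µM Hyamine control and 100% = vehicle cell control.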 Conditions: 60 h, at 10 µM, stronger effect = lower value.
`CN(C)c1ccc(NC(=O)Cn2cc3c(n2)CCCC3)cc1`: the viability was 62%.
To `CCOC(=O)c1cc(NC(=O)SCC(=O)O)c(C)nc1C` belongs 101%.
As to `Cc1nc2ccccc2c2oc(C(=O)NCC3COc4ccccc4O3)cc12` (stereo unspecified), the viability is 70.8%.
To `O=C(CS(=O)(=O)c1cn(Cc2ccc(F)cc2)c2ccccc12)N1CCCCC1` belongs 82.9%.
Turning to `Cc1ccc(C2c3c(oc4ccccc4c3=O)C(=O)N2c2nnc(C(C)C)s2)o1` (stereo unspecified), the viability was 98.1%.
Next, `Cc1cc(C)c2c(=O)n(CC(=O)NCCCN3CCN(c4ccccc4F)CC3)sc2n1`: 1.7% (active); `COc1ccccc1S(=O)(=O)Cc1ccc(C(=O)NCCN2CCCCCC2)o1`: 104%.
To `COc1ccc(C2C(C(=O)Nc3cccnc3)=C(C)Nc3nc(-c4cccs4)nn32)cc1OC` (stereo unspecified) belongs 95.6%; to `Cc1cc(=O)oc2cc(OCC#N)ccc12`, 96.1%.
Consider `CC1=C(C(N)=O)C(c2ccccn2)n2nc(SCc3ccccc3)nc2N1` (stereo unspecified), for which the viability is 95.6%.
On to `OC1(c2cccc(C(F)(F)F)c2)CCN(c2ccc(-c3ccccc3)nn2)CC1`, for which the viability was 46.8%.
As to `CCOC(=O)CSC1=C(C#N)C(c2ccc(C)o2)CC(=O)N1` (stereo unspecified), the viability is 14.7% (active).
As to `O=C(Nc1nc2c(s1)CCCC2)C1COc2ccccc2O1` (stereo unspecified), the viability was 87%.
Consider `Cc1ccccc1Cn1nc(C)c(NC(=O)c2noc3c2CCc2ccccc2-3)c1C`, for which the viability is 85.2%.
To `O=C(C1CC1)N1CCc2cc(Br)cc(S(=O)(=O)N3CCOCC3)c21` belongs 83.2%; to `C/C=C/COC(=O)c1[nH]c2c(c1C)C(=O)CC(c1ccco1)C2` (stereo unspecified), 19.8% (active).

In general, viability refers to a read-out of living cells in per cent, often relative to untreated cells.
